Results published in the supplement of paper PMC10121225.
Counter-ions that a name gives are not always drawn.

What follows are molecules tested on hN + hpA co-culture (H1 iNGN2 human neurons + human primary astrocytes) (assay: presynaptic density (SYNAPSIN1 puncta per MAP2 neurite area), Z-score vs DMSO controls; higher = more presynaptic puncta (synapse-promoting)). Conditions: 3 µM; 72 h.
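Further: immunostained co-cultures imaged by high-content microscopy, Z-score per plate against mean and SD of 0.1% DMSO wells, compounds added on differentiation day 18, analysed day 21.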

SMILES	presynaptic density (Z-score)
CN1CC(=O)N2[C@H](c3ccc4c(c3)OCO4)c3[nH]c4ccccc4c3C[C@@H]2C1=O [Tadalafil]	-0.533
Nc1cccc2c1CN(C1CCC(=O)NC1=O)C2=O (stereo not given) [Lenalidomide]	1.39
c1ccc(CC2=NCCN2)cc1 [Tolazoline HCl]	-0.161
CCN(CC)CCCC(C)Nc1nc(C)cc(Nc2ccc3nc(C)cc(N)c3c2)n1 (stereo not given)	-0.607
CC[C@H](C)C(=O)O[C@H]1C[C@@H](C)C=C2C=C[C@H](C)[C@H](CC[C@@H]3C[C@@H](O)CC(=O)O3)[C@H]21	1.56
NC(=O)c1ncn([C@@H]2O[C@H](CO)[C@@H](O)[C@H]2O)c1N	0.26
Cc1ccc(S(=O)(=O)n2c(N)nc3ccccc32)cc1 [ML130 (Nodinitib-1)]	0.396
Cc1cc(Nc2cc(CN3CCOCC3)c3nc(C)c(Cc4ccc(Cl)cc4F)n3n2)n[nH]1	-1.8
CCCC(C)NC(=O)c1ccc(Cl)c(Cl)c1 (stereo not given)	-0.211
N#C[C@@H]1CCCN1C(=O)CNC12CC3CC(CC(O)(C3)C1)C2 [Vildagliptin (LAF-237)]	0.854
CCN(CC)C(=O)/C(C#N)=C/c1cc(O)c(O)c([N+](=O)[O-])c1 [Entacapone]	0.44
Cc1ccc(-c2cc(C(F)(F)F)nn2-c2ccc(S(N)(=O)=O)cc2)cc1	-0.625
C[C@H]1COC2(CCN(c3nc(=O)c4cc(C(F)(F)F)cc([N+](=O)[O-])c4s3)CC2)O1 (racemic) [BTZ043 Racemate]	0.635
OC[C@H]1O[C@@H](c2ccc(Cl)c(Cc3ccc(O[C@H]4CCOC4)cc3)c2)[C@H](O)[C@@H](O)[C@@H]1O	-0.331
CNC(=O)c1cc(Oc2ccc(NC(=O)Nc3cc(C(C)(C)C)nn3-c3ccc4ncccc4c3)c(F)c2)ccn1 [DCC-2036 (Rebastinib)]	0.594
COCCCC/C(=N\OCCN)c1ccc(C(F)(F)F)cc1 [Fluvoxamine maleate]	-0.239
CC1=C(/C=C/C(C)=C/C=C/C(C)=C\C(=O)O)C(C)(C)CCC1 [Isotretinoin]	-2.56
CNC(=O)c1ccc2cc([C@@]3(O)CCn4cncc43)ccc2c1 [TAK-700 (Orteronel)]	0.215
NS(=O)(=O)c1ccc(NC(=O)Nc2ccc(F)cc2)cc1	0.585
COc1cc(N2CCC(N(C)C)CC2)ccc1Nc1ncc(Cl)c(Nc2ccccc2P(C)(C)=O)n1	0.449
COC(=O)CCSCc1ccc(-c2onc(C)c2NC(=O)OC(C)c2ccccc2Cl)cc1 (stereo not given)	-0.843
O=C(Cc1ccc(-c2ccc(OCCN3CCOCC3)cc2)cn1)NCc1ccccc1	-5.26
Nc1ncnc2c1c(-c1cccc(OCc3ccccc3)c1)cn2C1CC(CN2CCCC2)C1 (stereo not given)	-1.9
CC(C)c1ccc(NC(=O)Cn2cnc3c2c(=O)n(C)c(=O)n3C)cc1	-0.215
O=c1ncccn1[C@@H]1O[C@H](CO)[C@@H](O)[C@H]1O [Zebularine]	-0.579
